Results taken from PubChem BioAssay.
“And” between values parts separate entries of the source, which are not always exact repeats. Identical values can stand only once. The source made the active and inactive calls. Cut-off read from the data, not from the text of the source: active = parasite load remaining mostly below about 12% (no sharp cut-off); inactive = mostly above about 10%.

assay: liver-stage malaria parasite growth inhibition, primary screen, cell-based, HepG2, luciferase luminescence, HepG2 viability (AID 624349);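 note: 100% = mean of DMSO negative control wells on the same plate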; settings: P. berghei liver stage in HepG2, luciferase luminescence, concentration not given here; parasite load remaining: stronger effect = lower value; viability: measured here: HepG2 viability without parasites

SMILES	parasite load remaining	viability
CNNCc1ccc(C(=O)NC(C)C)cc1	101% (inactive) and 80.5% (inactive) and 21.4% (inactive)	76.9% and 70.8% and 66.5%
Nc1nc2c(ncn2CCC(CO)CO)c(=O)[nH]1	89.5% (inactive) and 22.2% (inactive)	82.6% and 70.5%
O=C1CC2(CCCC2)CC(=O)N1CCNCC1COc2ccccc2O1 (configuration not stated)	46.8% (inactive)	69.1%
Cn1nnc2c(C(N)=O)ncn2c1=O	106% (inactive) and 19.4% (inactive)	79.6% and 80.5%
O=C1[C@H]2CCCC[C@H]2C(=O)N1CCCCN1CCN(c2nsc3ccccc23)CC1	42.7% (inactive)	60.1%
O=C(O)CCNC(=O)c1ccc(N=Nc2ccc(O)c(C(=O)O)c2)cc1	105% (inactive) and 63.3% (inactive)	90.8% and 75.1%
CC(Oc1c(Cl)cccc1Cl)C1=NCCN1 (configuration not stated)	53.2% (inactive) and 28% (inactive)	69% and 138%
CN1CCN(C2=Nc3cc(F)ccc3Cc3ccccc32)CC1	91.4% (inactive) and 40.9% (inactive)	62.6% and 67%
COC(=O)C1=C(C)NC(C)=C(C(=O)OC(C)C)C1c1cccc2nonc12 (configuration not stated)	105% (inactive) and 85.6% (inactive)	74.3% and 66.7%
CCOc1cc(N)c(Cl)cc1C(=O)NCC1CN(Cc2ccc(F)cc2)CCO1 (configuration not stated)	29.6% (inactive)	70.5%
O=c1c(-c2ccccc2)c1-c1ccccc1	7.97% (inactive)	65.5%
O=C1Nc2ccc(Cl)cc2[C@@](C#CC2CC2)(C(F)(F)F)O1	46.6% (inactive) and 8.97% (inactive)	69% and 64.5%
Nc1nc(N)nc(-c2cc(Cl)ccc2Cl)n1	141% (inactive) and 22.8% (inactive)	129% and 67.5%
OCCOCCN1CCN(C2=Nc3ccccc3Sc3ccccc32)CC1	49.4% (inactive) and 94% (inactive) and 56.9% (inactive)	95.1% and 77.7% and 206%
CC(=O)Nc1ccc(CC(=O)O)cc1	119% (inactive)	78.7%
O=c1[nH]cnc2c1ncn2[C@H]1CC[C@@H](CO)O1	41.8% (inactive) and 84.4% (inactive) and 65.2% (inactive)	46.9% and 69.4% and 110%

SMILES	parasite load remaining	viability
COC(=O)C1=C(C)NC(C)=C(C(=O)O[C@@H]2CCCN(Cc3ccccc3)C2)[C@@H]1c1cccc([N+](=O)[O-])c1	10.8% (inactive)	55.9%
Cc1c(O)cccc1C(=O)N[C@@H](CSc1ccccc1)[C@H](O)CN1C[C@H]2CCCC[C@H]2C[C@H]1C(=O)NC(C)(C)C	23.1% (inactive) and 3.4% (inactive)	69.9% and 65.5%
CCc1nn(CCCN2CCN(c3cccc(Cl)c3)CC2)c(=O)n1CCOc1ccccc1	9.1% (inactive) and 13.5% (inactive)	58.6% and 64.5%
Nc1[nH]c(=O)ncc1F	85.3% (inactive) and 51.1% (inactive) and 109% (inactive)	93.3% and 117% and 86.7%
O=C1CCc2ccc(OCCCCN3CCN(c4cccc(Cl)c4Cl)CC3)cc2N1	37.5% (inactive) and 20.9% (inactive) and 45.9% (inactive)	98.8% and 60.3% and 100%
COc1cc(C(=O)NC2CCCNC2)cc(OC)c1OC (configuration not stated)	134% (inactive)	80.6%
COc1ccc(C(=O)NCc2ccc(OCCN(C)C)cc2)cc1OC	97.5% (inactive) and 24.6% (inactive)	80.4% and 69%
COCc1c(C(C)C)nc(C(C)C)c(/C=C/[C@@H](O)C[C@@H](O)CC(=O)O)c1-c1ccc(F)cc1	149% (inactive) and 309% (inactive)	53.2% and 109%
CC(C)(C)C(O)/C=C/c1ccc2c(c1)OCO2 (configuration not stated)	76% (inactive)	68%
Cc1ccnc2c1NC(=O)c1cccnc1N2C1CC1	79.8% (inactive)	69.1%
CCOc1cc(CC(=O)N[C@@H](CC(C)C)c2ccccc2N2CCCCC2)ccc1C(=O)O	85.6% (inactive) and 16.6% (inactive) and 98.7% (inactive)	77.8% and 183% and 76.2%
Nc1c2c(nc3c1CCC3)CCCC2	74.2% (inactive)	68.8%
CCOC(=O)OC(C)OC1=C(C(=O)Nc2ccccn2)N(C)S(=O)(=O)c2ccccc21 (configuration not stated)	75.6% (inactive) and 16.2% (inactive)	78.8% and 73%
CN1CCN(c2c(F)cc3c(=O)c(C(=O)O)cn4c3c2SCC4)CC1	99.2% (inactive) and 24.3% (inactive)	91.2% and 66%
Cc1nc2n(c(=O)c1CCN1CCC(c3noc4cc(F)ccc34)CC1)CCCC2	83.8% (inactive) and 28.6% (inactive) and 49.1% (inactive)	76.9% and 60.3% and 97.5%
